# According to paper PMC7862700, “An all-to-all approach to the identification of sequence-specific readers for epigenetic DNA modifications on cytosine”:
# Tests used:
# Test in all cases: DAPPL (digital affinity profiling via proximity ligation, sequencing); 10 mM Tris-HCl pH 7.5, 50 mM NaCl, 1 mM DTT, 4% glycerol, room temperature, 30 min; GST-TFs on glutathione beads, 16-mer random dsDNA library, 0.1% formaldehyde crosslink after washing; high values mean tight binding
# [1] = target: T1, FEV (Homo sapiens, UniProt Q99581 1-238); conditions: protein: recombinant; tags: N-terminal GST; dsDNA, one strand shown
# T1 sequence: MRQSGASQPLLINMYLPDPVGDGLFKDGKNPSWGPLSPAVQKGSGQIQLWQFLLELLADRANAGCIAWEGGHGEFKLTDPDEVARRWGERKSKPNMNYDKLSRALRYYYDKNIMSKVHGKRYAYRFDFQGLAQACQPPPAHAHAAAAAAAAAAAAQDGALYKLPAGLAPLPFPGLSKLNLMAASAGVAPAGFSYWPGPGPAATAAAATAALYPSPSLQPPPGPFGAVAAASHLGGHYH
# Outline: (§1)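 Human transcription factors fused to GST were expressed in yeast, captured on glutathione beads, given DNA barcodes and pooled with a GST-only negative control. Pools were incubated with 200 nmole of a 16-mer random double-stranded DNA library in Tris/NaCl/DTT/glycerol buffer at room temperature for 30 min. They were then washed, crosslinked with 0.1% formaldehyde, proximity-ligated (BsaI/T4 ligase, 1 h, 37 °C), PCR-amplified and sequenced on an Illumina NextSeq500. Binding signal is each 6-mer's read frequency for a factor divided by its frequency for the GST control.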
# [2] = target: ETV5 (Homo sapiens, UniProt P41161 1-510); conditions: protein: recombinant; tags: N-terminal GST; dsDNA, one strand shown
# Outline: as §1
# [3] = target: HSF1 (Homo sapiens, UniProt Q00613 1-529); conditions: protein: recombinant; tags: N-terminal GST; chain copies: 3; dsDNA, one strand shown
# Outline: as §1
# [4] = target: T2, SPIC (Homo sapiens, UniProt Q8N5J4 1-248); conditions: protein: recombinant; tags: N-terminal GST; dsDNA, one strand shown
# T2 sequence: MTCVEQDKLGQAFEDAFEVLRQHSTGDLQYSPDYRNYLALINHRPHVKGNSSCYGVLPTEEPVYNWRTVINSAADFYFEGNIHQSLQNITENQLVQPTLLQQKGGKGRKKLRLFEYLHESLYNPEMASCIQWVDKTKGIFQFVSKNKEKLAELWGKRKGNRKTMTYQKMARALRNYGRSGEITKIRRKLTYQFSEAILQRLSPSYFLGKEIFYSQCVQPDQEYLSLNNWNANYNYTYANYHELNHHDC
# Outline: as §1
# [5] = target: ELF4 (Homo sapiens, UniProt Q99607 1-663); conditions: protein: recombinant; tags: N-terminal GST; dsDNA, one strand shown
# Outline: as §1
# [6] = target: T3, ELK4 (Homo sapiens, UniProt P28324-2 1-405); conditions: protein: recombinant; tags: N-terminal GST; dsDNA, one strand shown
# T3 sequence: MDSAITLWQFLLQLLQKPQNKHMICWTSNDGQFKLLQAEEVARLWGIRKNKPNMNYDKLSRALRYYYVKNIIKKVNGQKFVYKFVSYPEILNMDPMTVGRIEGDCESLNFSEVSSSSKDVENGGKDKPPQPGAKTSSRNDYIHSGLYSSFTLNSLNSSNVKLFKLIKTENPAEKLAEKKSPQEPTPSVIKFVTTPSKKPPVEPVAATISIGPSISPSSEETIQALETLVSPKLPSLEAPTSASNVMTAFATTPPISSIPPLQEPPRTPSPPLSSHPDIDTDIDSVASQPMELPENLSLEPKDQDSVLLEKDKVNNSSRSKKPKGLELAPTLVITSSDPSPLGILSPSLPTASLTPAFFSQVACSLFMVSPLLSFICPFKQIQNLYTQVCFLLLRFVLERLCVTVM
# Outline: as §1
# [7] = target: T4, ETV2 (Homo sapiens, UniProt O00321 1-342); conditions: protein: recombinant; tags: N-terminal GST; dsDNA, one strand shown
# T4 sequence: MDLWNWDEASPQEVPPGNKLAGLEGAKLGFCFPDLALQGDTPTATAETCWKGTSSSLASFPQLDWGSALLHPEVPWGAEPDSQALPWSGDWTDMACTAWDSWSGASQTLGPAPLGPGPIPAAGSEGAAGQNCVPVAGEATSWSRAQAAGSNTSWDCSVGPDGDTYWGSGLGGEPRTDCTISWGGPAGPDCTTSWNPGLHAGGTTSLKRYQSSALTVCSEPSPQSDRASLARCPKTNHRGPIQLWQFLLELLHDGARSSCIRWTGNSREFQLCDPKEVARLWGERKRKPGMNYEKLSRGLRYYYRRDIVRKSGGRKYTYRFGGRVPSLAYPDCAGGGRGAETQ
# Outline: as §1
# [8] = target: T5, ELF3 (Homo sapiens, UniProt P78545 1-371); conditions: protein: recombinant; tags: N-terminal GST; dsDNA, one strand shown
# T5 sequence: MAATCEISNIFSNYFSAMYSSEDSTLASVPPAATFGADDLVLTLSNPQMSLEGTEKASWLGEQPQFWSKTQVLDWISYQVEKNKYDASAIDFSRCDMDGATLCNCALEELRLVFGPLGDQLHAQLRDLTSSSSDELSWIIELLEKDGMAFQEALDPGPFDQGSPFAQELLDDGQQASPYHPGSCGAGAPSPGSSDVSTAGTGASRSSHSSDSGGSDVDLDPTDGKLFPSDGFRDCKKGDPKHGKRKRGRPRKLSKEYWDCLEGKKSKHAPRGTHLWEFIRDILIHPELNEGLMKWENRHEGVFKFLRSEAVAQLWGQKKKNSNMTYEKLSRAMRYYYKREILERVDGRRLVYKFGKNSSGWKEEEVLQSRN
# Outline: as §1
# [9] = target: CRX (Homo sapiens, UniProt O43186 1-299); conditions: protein: recombinant; tags: N-terminal GST; dsDNA, one strand shown
# Outline: as §1
# [10] = target: ETV1 (Homo sapiens, UniProt P50549 1-477); conditions: protein: recombinant; tags: N-terminal GST; dsDNA, one strand shown
# Outline: as §1
# [11] = target: T6, ERF (Homo sapiens, UniProt P50548 1-548); conditions: protein: recombinant; tags: N-terminal GST; dsDNA, one strand shown
# T6 sequence: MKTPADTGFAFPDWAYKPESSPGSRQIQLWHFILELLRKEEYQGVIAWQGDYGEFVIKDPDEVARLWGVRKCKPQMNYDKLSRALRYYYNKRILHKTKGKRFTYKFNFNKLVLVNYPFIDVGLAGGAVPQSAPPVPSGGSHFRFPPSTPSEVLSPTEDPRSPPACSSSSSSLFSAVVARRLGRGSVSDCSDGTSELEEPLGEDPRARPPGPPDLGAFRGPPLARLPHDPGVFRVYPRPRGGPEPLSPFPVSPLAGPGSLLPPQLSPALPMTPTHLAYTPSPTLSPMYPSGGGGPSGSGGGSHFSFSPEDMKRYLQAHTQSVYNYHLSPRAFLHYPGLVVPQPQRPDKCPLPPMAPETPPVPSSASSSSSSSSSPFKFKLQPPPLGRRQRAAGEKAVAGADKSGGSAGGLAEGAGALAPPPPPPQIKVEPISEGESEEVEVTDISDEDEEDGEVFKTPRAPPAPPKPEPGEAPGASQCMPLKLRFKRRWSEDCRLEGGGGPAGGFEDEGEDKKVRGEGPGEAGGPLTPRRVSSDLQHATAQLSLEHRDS
# Outline: as §1
# [12] = target: T7, ETV3L (Homo sapiens, UniProt Q6ZN32 1-361); conditions: protein: recombinant; tags: N-terminal GST; dsDNA, one strand shown
# T7 sequence: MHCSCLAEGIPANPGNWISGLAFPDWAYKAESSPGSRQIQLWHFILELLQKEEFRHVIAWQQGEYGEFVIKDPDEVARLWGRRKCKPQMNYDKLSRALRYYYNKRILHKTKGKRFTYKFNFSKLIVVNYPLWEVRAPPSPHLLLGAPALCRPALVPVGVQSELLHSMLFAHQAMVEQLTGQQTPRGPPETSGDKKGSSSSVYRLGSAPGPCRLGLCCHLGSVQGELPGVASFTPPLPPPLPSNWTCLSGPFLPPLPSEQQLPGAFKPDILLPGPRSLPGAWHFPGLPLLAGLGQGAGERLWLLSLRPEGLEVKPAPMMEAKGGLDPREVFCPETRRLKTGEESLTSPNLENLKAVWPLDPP
# Outline: as §1
# [13] = target: T8, ETS2 (Homo sapiens, UniProt P15036 1-469); conditions: protein: recombinant; tags: N-terminal GST; dsDNA, one strand shown
# T8 sequence: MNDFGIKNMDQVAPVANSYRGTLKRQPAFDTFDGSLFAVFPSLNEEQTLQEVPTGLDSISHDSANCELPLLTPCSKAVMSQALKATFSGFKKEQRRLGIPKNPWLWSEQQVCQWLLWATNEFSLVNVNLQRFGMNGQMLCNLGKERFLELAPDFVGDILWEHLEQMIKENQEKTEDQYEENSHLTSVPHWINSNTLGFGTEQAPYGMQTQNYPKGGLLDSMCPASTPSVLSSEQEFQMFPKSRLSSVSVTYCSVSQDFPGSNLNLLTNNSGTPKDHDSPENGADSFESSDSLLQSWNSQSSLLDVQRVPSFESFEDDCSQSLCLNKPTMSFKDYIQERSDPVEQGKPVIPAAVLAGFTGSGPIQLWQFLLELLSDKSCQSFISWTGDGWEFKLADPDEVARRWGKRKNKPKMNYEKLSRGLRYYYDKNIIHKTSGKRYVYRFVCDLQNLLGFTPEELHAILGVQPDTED
# Outline: as §1
# [14] = target: T9, SPDEF (Homo sapiens, UniProt O95238 1-335); conditions: protein: recombinant; tags: N-terminal GST; dsDNA, one strand shown
# T9 sequence: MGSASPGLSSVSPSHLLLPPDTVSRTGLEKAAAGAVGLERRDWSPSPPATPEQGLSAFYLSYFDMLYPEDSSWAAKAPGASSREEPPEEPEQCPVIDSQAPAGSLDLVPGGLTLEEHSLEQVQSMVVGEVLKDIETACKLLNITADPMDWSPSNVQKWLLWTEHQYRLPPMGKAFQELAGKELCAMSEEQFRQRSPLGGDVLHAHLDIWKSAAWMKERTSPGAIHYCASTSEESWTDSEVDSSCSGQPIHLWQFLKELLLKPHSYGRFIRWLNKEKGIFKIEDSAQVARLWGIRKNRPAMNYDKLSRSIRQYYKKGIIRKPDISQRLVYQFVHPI
# Outline: as §1
# [15] = target: T10, ETV7 (Homo sapiens, UniProt Q9Y603 1-341); conditions: protein: recombinant; tags: N-terminal GST; dsDNA, one strand shown
# T10 sequence: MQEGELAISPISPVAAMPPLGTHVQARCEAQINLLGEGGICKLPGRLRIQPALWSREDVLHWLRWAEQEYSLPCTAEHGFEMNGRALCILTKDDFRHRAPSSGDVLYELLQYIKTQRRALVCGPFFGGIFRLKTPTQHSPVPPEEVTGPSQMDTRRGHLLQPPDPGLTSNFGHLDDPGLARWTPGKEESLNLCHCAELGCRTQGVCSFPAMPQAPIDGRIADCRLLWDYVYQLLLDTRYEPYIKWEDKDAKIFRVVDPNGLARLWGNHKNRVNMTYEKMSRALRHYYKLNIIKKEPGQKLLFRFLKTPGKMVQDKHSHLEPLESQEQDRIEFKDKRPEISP
# Outline: as §1
# [16] = target: T11, ELF5 (Homo sapiens, UniProt Q9UKW6-2 1-255); conditions: protein: recombinant; tags: N-terminal GST; dsDNA, one strand shown
# T11 sequence: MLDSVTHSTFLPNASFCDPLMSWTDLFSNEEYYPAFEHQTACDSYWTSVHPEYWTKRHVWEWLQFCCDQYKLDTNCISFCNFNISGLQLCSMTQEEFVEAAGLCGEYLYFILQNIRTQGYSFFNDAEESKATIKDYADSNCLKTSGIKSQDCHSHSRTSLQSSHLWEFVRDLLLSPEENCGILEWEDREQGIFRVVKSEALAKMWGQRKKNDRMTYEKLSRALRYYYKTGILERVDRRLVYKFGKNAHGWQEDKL
# Outline: as §1
# [17] = target: T12, ETV3 (Homo sapiens, UniProt P41162-2 1-143); conditions: protein: recombinant; tags: N-terminal GST; dsDNA, one strand shown
# T12 sequence: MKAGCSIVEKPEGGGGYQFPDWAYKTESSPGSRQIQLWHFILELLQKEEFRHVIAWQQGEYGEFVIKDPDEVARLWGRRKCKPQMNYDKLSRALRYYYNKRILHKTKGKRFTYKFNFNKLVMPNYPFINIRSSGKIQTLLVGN
# Outline: as §1
# [18] = target: ETV6 (Homo sapiens, UniProt P41212 1-452); conditions: protein: recombinant; tags: N-terminal GST; dsDNA, one strand shown
# Outline: as §1
# Sequence of ETV5 (P41161 whole entry): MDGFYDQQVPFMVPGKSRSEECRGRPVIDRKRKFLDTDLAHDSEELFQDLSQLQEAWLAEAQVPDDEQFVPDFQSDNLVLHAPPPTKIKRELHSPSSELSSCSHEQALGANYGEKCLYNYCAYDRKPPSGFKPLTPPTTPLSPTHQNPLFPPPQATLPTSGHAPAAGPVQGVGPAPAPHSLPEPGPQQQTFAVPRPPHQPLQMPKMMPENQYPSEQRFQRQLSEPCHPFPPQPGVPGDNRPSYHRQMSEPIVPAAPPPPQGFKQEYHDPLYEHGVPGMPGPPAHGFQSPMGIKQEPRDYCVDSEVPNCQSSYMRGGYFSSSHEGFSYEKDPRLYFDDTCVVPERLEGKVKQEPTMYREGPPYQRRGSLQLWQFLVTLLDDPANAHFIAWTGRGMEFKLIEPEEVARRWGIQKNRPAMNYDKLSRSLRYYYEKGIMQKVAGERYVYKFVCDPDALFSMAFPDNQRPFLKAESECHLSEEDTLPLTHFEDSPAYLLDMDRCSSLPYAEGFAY
# Sequence of HSF1 (Q00613 whole entry): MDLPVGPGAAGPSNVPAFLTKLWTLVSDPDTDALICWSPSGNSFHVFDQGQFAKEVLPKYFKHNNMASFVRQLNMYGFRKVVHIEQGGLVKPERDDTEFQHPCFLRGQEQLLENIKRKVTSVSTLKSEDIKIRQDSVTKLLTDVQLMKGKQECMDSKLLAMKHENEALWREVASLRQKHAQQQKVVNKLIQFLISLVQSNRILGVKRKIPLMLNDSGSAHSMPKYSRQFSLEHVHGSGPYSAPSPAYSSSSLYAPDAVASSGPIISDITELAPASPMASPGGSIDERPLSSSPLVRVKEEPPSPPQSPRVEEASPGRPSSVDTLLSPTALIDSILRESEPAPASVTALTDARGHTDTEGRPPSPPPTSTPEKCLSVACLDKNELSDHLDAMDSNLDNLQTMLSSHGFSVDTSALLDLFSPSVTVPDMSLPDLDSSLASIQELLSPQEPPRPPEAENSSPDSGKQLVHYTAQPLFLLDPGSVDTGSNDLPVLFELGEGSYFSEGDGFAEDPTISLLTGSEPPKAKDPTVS
# Sequence of ELF4 (Q99607 whole entry): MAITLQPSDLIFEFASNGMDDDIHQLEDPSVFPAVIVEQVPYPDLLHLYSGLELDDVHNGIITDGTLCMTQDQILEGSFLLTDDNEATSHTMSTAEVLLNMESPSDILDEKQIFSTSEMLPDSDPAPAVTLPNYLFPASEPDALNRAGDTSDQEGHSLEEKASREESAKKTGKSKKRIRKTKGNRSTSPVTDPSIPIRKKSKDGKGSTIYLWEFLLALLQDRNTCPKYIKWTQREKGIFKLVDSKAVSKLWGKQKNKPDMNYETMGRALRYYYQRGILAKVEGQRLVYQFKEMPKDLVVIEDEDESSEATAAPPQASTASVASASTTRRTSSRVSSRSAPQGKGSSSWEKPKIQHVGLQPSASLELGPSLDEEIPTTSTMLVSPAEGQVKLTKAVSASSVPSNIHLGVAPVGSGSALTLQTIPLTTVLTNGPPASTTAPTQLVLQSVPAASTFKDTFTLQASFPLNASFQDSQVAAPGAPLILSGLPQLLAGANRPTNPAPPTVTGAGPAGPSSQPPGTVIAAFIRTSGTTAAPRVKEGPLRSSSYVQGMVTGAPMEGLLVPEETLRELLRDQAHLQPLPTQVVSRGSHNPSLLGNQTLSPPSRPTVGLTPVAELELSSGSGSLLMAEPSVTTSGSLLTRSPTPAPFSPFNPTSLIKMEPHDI
# Sequence of ETV1 (P50549 whole entry): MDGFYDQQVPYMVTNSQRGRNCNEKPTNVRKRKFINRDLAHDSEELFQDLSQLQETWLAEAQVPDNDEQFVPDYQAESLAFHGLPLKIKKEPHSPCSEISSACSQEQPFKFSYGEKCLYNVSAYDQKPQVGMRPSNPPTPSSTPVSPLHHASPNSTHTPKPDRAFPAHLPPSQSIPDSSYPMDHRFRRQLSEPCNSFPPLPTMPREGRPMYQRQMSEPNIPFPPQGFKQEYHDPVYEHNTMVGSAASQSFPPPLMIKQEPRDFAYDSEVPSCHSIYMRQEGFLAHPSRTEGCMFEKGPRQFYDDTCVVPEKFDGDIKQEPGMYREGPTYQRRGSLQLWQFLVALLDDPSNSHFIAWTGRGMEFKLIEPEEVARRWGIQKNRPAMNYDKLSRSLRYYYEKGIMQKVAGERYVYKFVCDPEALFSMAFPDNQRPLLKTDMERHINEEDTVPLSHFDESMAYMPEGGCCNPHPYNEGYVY
# Sequence of CRX (O43186 whole entry): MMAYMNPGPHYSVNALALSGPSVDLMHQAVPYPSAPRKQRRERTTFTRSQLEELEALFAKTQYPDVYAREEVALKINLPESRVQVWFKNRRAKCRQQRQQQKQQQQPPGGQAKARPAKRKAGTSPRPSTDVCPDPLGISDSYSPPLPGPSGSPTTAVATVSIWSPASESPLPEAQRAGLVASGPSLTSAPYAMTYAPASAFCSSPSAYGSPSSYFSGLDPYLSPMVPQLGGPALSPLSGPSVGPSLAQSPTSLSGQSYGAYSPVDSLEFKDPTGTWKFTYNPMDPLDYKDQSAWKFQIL
# Sequence of ETV6 (P41212 whole entry): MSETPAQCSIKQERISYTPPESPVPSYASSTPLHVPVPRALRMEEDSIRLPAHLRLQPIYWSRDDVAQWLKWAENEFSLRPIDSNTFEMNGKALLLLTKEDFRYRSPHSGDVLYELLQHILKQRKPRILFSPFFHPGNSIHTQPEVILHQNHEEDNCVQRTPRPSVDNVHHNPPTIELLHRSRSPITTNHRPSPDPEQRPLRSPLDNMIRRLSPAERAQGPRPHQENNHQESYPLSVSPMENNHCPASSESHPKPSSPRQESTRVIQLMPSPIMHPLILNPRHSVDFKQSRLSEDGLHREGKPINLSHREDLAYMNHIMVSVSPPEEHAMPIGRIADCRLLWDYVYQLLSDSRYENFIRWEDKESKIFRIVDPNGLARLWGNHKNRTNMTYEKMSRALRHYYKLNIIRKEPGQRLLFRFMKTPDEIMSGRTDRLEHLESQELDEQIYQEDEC
sequence,measurement,setting,value
ACACTT,binding signal,[1],"1.68 fold enrichment (6-mer frequency, TF over GST control)"
same,binding signal,[2],"1.67 fold enrichment (6-mer frequency, TF over GST control)"
same,binding signal,[3],"1.11 fold enrichment (6-mer frequency, TF over GST control)"
same,binding signal,[4],"1.71 fold enrichment (6-mer frequency, TF over GST control)"
same,binding signal,[5],"1.55 fold enrichment (6-mer frequency, TF over GST control)"
same,binding signal,[6],"1.49 fold enrichment (6-mer frequency, TF over GST control)"
same,binding signal,[7],"1.58 fold enrichment (6-mer frequency, TF over GST control)"
same,binding signal,[8],"1.66 fold enrichment (6-mer frequency, TF over GST control)"
same,binding signal,[9],"1.16 fold enrichment (6-mer frequency, TF over GST control)"
same,binding signal,[10],"1.77 fold enrichment (6-mer frequency, TF over GST control)"
same,binding signal,[11],"1.51 fold enrichment (6-mer frequency, TF over GST control)"
same,binding signal,[12],"1.64 fold enrichment (6-mer frequency, TF over GST control)"
same,binding signal,[13],"1.76 fold enrichment (6-mer frequency, TF over GST control)"
same,binding signal,[14],"1.61 fold enrichment (6-mer frequency, TF over GST control)"
same,binding signal,[15],"1.78 fold enrichment (6-mer frequency, TF over GST control)"
same,binding signal,[16],"2.02 fold enrichment (6-mer frequency, TF over GST control)"
same,binding signal,[17],"1.66 fold enrichment (6-mer frequency, TF over GST control)"
same,binding signal,[18],"1.95 fold enrichment (6-mer frequency, TF over GST control)"
